Source: PubChem BioAssay AID1159580 (chemical genetic matrix, 2015)
Screen size: about 5,500 compounds; about 2,000 (36%) were called active. About 18% were inconclusive and are not listed. No stated cut-off is given here; in the data, active means normalized growth mostly below about 0.91 (no sharp cut-off); inconclusive means no clear call, values can overlap the other calls; inactive means mostly above about 0.92. The list shows a part of the results.

Test: chemical genetic growth profiling, strain panel (AID 1159580);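 further: tested at 20 µM; growth read once vehicle control cultures reached saturation at 30 °C; 1 = growth at the plate median or of vehicle wells; lower values mean less growth of the strain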
Details: S. cerevisiae deletion strains, growth OD

Measured: normalized growth

O=S(=O)(Nc1ccccc1Sc1c(Cl)cncc1Cl)c1ccc(Cl)cc1
inactive: locus YAR019C, strain CDC15, active compounds read low 0.981 | locus YBL105C, strain PKC1, active compounds read low 0.987 | locus YBR135W, strain CKS1, active compounds read low 0.985 | locus YBR136W, strain MEC1, active compounds read low 0.987 | locus YBR160W, strain CDC28, active compounds read low 0.988 | locus YDL017W, strain CDC7, active compounds read low 0.986 | locus YDL028C, strain MPS1, active compounds read low 0.995 | locus YDL101C, strain DUN1, active compounds read low 0.973 | locus YDL108W, strain KIN28, active compounds read low 0.985 | locus YDL132W, strain cdc53, active compounds read low 0.974 | locus YDL214C, strain PRR2, active compounds read low 1 | locus YDR052C, strain DBF4, active compounds read low 0.984 | locus YDR054C, strain cdc34, active compounds read low 0.974 | locus YDR226W, strain ADK1, active compounds read low 0.985 | locus YDR477W, strain SNF1, active compounds read low 0.99 | locus YER123W, strain YCK3, active compounds read low 1 | locus YER133W, strain GLC7, active compounds read low 1 | locus YFL009W, strain cdc4, active compounds read low 0.98 | locus YFL029C, strain CAK1, active compounds read low 0.985 | locus YFR003C, strain YPI1, active compounds read low 0.98 | locus YFR019W, strain FAB1, active compounds read low 0.998 | locus YFR028C, strain CDC14, active compounds read low 0.986 | locus YGR040W, strain KSS1, active compounds read low 0.993 | locus YGR052W, strain FMP48, active compounds read low 1.07 | locus YGR092W, strain DBF2, active compounds read low 0.988 | locus YHR030C, strain SLT2, active compounds read low 1.13 | locus YHR079C, strain IRE1, active compounds read low 1 | locus YHR082C, strain KSP1, active compounds read low 1.27 | locus YHR205W, strain SCH9, active compounds read low 0.981 | locus YIL147C, strain SLN1, active compounds read low 0.988 | locus YJL095W, strain BCK1, active compounds read low 0.974 | locus YJL128C, strain PBS2, active compounds read low 0.916 | locus YJL157C, strain FAR1, active compounds read low 0.997 | locus YJR016C, strain ILV3, active compounds read low 0.974 | locus YJR066W, strain TOR1 (second series), active compounds read low 1 | locus YJR066W, strain TOR1, active compounds read low 1.26 | locus YKL048C, strain ELM1, active compounds read low 0.955 | locus YKL067W, strain YNK1, active compounds read low 0.978 | locus YKL101W, strain HSL1, active compounds read low 0.958 | locus YKL193C, strain SDS22, active compounds read low 0.977 | locus YKL203C, strain TOR2, active compounds read low 1.06 | locus YLR113W, strain HOG1, active compounds read low 0.995 | locus YLR133W, strain CKI1, active compounds read low 0.979 | locus YLR403W, strain SFP1, active compounds read low 1 | locus YML070W, strain DAK1, active compounds read low 0.995 | locus YMR001C, strain CDC5, active compounds read low 0.984 | locus YMR205C, strain PFK2 (second series), active compounds read low 0.998 | locus YMR277W, strain FCP1, active compounds read low 0.978 | locus YNL006W, strain LST8, active compounds read low 0.982 | locus YNL020C, strain ARK1, active compounds read low 0.978 | locus YNL161W, strain CBK1, active compounds read low 0.98 | locus YNL183C, strain NPR1, active compounds read low 0.961 | locus YNL207W, strain RIO2, active compounds read low 0.985 | locus YNL222W, strain SSU72, active compounds read low 0.994 | locus YNL307C, strain MCK1 (second series), active compounds read low 0.978 | locus YOL078W, strain AVO1, active compounds read low 0.96 | locus YOL136C, strain PFK27, active compounds read low 1 | locus YOR061W, strain CKA2, active compounds read low 0.991 | locus YOR119C, strain RIO1, active compounds read low 1.01 | locus YOR231W, strain MKK1, active compounds read low 0.998 | locus YOR329C, strain SCD5, active compounds read low 0.989 | locus YPL031C, strain PHO85, active compounds read low 0.995 | locus YPL153C, strain RAD53, active compounds read low 0.994 | locus YPL204W, strain HRR25, active compounds read low 1 | locus YPL209C, strain IPL1, active compounds read low 0.99 | locus YPL256C, strain CLN2, active compounds read low 0.97 | locus YPR025C, strain CCL1, active compounds read low 0.992 | locus YPR106W, strain ISR1, active compounds read low 0.968 | locus YPR111W, strain DBF20, active compounds read low 0.959 | strain NNK1, active compounds read low 0.963 | strain TSCII, active compounds read low 0.985
